# How the values were obtained:
# [1] = test system: Epidermal growth factor receptor (Homo sapiens), P00533 [T790M]; conditions: at 1 µM
# [2] = test system: Epidermal growth factor receptor (Homo sapiens), P00533 [L858R,T790M]; conditions: at 0.1 µM
# [3] = test system: Epidermal growth factor receptor (Homo sapiens), P00533 [L858R,T790M]; conditions: at 1 µM
# [4] = biological target: Ephrin type-A receptor 2 (Homo sapiens) (UniProt P29317); conditions: at 0.1 µM
# [5] = biological target: Ephrin type-A receptor 2 (Homo sapiens) (UniProt P29317); conditions: at 1 µM
# [6] = biological target: T1, Ephrin type-A receptor 3 (Homo sapiens) (UniProt P29320); conditions: at 0.1 µM
# T1 sequence (whole entry): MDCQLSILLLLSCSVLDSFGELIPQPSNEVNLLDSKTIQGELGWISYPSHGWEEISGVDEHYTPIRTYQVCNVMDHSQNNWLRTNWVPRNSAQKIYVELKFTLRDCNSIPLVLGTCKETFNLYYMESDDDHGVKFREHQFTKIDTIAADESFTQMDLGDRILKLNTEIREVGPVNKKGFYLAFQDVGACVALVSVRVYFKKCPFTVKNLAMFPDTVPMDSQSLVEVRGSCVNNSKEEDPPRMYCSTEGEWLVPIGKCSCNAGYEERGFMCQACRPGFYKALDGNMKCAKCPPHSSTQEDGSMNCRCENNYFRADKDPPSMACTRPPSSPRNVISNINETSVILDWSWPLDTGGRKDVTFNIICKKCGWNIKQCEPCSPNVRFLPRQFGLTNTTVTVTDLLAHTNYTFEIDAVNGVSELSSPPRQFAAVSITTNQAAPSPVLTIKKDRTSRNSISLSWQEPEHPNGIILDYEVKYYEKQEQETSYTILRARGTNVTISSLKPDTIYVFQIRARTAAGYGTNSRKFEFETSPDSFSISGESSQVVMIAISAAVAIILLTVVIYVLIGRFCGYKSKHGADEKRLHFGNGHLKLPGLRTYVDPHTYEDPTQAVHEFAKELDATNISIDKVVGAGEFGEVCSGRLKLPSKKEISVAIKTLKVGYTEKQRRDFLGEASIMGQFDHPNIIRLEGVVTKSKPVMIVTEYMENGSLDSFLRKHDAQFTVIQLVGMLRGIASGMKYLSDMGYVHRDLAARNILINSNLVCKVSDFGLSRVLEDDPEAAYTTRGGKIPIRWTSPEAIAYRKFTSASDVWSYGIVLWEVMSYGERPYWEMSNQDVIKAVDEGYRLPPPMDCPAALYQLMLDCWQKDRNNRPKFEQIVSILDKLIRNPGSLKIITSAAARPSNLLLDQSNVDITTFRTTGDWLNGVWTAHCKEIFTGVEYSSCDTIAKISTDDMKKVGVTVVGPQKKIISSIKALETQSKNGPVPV
# [7] = biological target: T1, Ephrin type-A receptor 3 (Homo sapiens); conditions: at 1 µM
# [8] = biological target: Ephrin type-A receptor 4 (Homo sapiens) (UniProt P54764); conditions: at 0.1 µM
# Sequence of Ephrin type-A receptor 4 (Homo sapiens) (P54764 whole entry): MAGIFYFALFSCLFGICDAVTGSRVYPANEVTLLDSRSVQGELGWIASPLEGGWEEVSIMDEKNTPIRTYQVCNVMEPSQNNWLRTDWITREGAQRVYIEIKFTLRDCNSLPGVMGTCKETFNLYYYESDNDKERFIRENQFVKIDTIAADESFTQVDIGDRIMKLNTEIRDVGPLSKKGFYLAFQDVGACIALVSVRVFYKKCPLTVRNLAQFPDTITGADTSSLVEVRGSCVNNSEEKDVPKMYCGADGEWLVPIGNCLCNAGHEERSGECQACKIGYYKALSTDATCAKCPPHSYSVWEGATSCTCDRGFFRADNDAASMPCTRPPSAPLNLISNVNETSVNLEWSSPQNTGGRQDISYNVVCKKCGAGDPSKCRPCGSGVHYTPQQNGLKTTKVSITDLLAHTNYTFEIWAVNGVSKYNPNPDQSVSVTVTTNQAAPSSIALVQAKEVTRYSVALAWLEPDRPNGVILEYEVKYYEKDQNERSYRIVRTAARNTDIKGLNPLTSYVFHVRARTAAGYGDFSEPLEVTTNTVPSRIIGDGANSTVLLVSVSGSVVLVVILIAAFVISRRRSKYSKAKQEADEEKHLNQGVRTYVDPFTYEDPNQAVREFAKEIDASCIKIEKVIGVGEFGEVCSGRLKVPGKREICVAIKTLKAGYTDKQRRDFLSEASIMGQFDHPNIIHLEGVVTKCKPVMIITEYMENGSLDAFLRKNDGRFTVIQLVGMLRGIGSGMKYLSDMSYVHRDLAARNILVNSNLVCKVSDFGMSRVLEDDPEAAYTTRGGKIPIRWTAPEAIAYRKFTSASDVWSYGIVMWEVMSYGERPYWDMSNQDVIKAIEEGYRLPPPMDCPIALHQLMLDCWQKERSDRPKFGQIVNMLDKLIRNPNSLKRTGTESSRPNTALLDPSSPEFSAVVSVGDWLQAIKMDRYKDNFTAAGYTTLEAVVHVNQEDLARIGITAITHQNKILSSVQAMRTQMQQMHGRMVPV
# [9] = biological target: Ephrin type-A receptor 4 (Homo sapiens) (UniProt P54764); conditions: at 1 µM
# [10] = biological target: T2, Ephrin type-B receptor 2 (Homo sapiens) (UniProt P29323); conditions: at 0.1 µM
# T2 sequence (whole entry): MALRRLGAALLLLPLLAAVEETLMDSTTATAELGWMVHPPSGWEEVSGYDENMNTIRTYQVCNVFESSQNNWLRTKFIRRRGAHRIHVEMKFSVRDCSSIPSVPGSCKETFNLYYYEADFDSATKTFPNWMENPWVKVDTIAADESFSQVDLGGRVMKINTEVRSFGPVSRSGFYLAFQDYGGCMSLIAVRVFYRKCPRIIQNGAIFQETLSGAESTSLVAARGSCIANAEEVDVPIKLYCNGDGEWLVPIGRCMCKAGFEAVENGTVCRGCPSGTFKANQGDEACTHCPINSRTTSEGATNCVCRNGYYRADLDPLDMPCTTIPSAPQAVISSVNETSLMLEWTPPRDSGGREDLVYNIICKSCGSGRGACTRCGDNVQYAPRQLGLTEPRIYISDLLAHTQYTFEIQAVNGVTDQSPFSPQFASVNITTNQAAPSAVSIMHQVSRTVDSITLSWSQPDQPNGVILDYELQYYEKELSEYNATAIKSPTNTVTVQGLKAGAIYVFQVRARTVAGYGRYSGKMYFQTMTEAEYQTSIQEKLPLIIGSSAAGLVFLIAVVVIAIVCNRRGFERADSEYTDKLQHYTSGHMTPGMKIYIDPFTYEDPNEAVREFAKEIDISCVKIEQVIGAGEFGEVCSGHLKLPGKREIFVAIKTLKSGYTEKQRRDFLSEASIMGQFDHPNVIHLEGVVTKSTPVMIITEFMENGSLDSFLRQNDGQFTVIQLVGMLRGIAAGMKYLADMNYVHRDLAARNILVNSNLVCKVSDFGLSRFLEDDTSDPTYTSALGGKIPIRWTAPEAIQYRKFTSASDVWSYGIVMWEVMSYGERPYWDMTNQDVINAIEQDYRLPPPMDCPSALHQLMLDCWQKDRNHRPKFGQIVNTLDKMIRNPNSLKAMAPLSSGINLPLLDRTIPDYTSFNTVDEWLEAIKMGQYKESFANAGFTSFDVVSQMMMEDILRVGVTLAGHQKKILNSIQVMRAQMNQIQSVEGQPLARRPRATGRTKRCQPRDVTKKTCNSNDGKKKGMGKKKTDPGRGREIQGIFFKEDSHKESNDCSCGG
# [11] = biological target: T2, Ephrin type-B receptor 2 (Homo sapiens); conditions: at 1 µM
# [12] = biological target: T3, Ephrin type-B receptor 3 (Homo sapiens) (UniProt P54753); conditions: at 0.1 µM
# T3 sequence (whole entry): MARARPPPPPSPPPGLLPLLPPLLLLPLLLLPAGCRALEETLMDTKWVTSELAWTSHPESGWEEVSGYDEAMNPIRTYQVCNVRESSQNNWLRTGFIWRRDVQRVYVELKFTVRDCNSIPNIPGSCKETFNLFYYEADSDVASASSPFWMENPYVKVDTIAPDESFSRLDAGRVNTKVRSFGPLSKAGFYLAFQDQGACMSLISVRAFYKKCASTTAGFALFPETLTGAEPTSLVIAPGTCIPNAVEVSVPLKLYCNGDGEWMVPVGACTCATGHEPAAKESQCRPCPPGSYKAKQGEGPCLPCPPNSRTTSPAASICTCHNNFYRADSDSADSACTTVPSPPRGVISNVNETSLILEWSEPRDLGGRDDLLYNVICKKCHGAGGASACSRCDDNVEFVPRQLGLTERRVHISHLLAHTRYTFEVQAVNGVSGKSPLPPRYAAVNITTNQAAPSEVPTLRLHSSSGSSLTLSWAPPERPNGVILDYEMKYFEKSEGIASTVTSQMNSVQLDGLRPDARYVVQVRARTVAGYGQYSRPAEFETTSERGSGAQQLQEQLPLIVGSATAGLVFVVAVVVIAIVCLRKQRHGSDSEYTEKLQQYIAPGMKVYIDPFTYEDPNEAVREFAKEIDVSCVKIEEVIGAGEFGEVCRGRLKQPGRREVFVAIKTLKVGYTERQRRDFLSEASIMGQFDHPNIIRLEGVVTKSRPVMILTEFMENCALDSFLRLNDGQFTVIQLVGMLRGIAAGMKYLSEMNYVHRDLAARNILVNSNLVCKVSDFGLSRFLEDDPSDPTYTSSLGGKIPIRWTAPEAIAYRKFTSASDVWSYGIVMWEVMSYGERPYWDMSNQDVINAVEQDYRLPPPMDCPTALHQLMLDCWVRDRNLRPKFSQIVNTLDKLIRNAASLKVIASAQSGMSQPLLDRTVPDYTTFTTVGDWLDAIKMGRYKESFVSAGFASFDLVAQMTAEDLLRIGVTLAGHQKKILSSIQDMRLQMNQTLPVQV
# [13] = biological target: T3, Ephrin type-B receptor 3 (Homo sapiens); conditions: at 1 µM
# [14] = biological target: T4, Ephrin type-B receptor 4 (Homo sapiens) (UniProt P54760); conditions: at 0.1 µM
# T4 sequence (whole entry): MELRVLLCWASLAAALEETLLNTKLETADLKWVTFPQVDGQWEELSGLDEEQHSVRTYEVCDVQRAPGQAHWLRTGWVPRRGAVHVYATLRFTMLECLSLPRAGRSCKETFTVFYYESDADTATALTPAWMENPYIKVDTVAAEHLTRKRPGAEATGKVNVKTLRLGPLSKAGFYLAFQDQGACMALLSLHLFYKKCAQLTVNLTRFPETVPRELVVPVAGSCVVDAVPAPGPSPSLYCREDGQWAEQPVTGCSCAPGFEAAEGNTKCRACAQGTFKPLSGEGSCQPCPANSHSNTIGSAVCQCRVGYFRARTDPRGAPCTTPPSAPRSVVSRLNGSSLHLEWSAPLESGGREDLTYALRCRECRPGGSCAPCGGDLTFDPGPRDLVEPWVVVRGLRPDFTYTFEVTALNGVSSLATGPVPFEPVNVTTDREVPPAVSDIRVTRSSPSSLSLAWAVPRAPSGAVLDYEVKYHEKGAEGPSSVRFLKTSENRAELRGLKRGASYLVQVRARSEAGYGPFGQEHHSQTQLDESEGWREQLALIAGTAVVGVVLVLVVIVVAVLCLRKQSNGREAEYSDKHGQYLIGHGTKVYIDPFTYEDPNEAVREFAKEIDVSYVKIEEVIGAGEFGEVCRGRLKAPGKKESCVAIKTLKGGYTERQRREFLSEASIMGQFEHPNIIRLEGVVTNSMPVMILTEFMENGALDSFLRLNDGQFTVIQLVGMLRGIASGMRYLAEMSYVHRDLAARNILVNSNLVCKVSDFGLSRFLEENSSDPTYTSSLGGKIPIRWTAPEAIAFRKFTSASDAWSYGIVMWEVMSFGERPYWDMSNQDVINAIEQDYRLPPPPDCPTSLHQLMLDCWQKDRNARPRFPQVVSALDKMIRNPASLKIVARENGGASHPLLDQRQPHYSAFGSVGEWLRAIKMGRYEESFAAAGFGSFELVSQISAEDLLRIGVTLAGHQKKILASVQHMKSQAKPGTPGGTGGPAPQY
# [15] = biological target: T4, Ephrin type-B receptor 4 (Homo sapiens); conditions: at 1 µM
# [16] = biological target: Receptor tyrosine-protein kinase erbB-2 (Homo sapiens) (UniProt P04626); conditions: at 0.1 µM
# Sequence of Receptor tyrosine-protein kinase erbB-2 (Homo sapiens) (P04626 whole entry): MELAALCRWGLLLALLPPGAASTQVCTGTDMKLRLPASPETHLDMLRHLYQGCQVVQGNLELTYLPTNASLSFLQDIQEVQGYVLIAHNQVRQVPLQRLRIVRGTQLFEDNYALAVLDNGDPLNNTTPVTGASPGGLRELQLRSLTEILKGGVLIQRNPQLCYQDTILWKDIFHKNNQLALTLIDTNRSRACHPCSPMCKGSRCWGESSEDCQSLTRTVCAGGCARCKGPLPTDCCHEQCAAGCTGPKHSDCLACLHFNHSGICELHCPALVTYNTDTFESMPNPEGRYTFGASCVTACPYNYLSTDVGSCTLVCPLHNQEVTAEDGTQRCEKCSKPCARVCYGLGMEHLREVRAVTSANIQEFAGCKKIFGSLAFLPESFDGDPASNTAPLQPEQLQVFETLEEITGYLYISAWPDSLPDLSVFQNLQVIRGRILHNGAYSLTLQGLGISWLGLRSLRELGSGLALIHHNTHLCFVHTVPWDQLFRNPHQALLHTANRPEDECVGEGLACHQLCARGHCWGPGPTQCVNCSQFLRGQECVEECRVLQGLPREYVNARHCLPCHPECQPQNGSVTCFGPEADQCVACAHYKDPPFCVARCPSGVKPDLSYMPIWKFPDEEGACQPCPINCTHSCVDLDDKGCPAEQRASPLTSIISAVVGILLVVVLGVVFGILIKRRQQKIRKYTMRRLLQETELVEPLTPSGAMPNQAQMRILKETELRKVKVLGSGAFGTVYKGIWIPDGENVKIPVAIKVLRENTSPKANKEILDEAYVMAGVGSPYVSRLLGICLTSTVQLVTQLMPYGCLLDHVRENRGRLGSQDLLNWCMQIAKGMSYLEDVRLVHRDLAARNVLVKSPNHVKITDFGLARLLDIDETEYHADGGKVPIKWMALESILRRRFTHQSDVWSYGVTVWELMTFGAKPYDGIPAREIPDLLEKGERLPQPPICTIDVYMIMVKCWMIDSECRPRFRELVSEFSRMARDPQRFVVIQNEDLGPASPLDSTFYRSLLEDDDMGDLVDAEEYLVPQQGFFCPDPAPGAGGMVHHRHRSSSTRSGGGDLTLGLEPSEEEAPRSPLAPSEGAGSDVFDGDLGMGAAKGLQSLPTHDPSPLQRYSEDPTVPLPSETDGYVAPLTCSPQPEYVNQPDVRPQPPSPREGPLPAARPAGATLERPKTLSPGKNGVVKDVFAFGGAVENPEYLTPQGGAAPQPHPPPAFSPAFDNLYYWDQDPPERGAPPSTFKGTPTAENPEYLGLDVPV
# [17] = biological target: Receptor tyrosine-protein kinase erbB-2 (Homo sapiens) (UniProt P04626); conditions: at 1 µM
# [18] = biological target: Receptor tyrosine-protein kinase erbB-4 (Homo sapiens) (UniProt Q15303); conditions: at 0.1 µM
# Sequence of Receptor tyrosine-protein kinase erbB-4 (Homo sapiens) (Q15303 whole entry): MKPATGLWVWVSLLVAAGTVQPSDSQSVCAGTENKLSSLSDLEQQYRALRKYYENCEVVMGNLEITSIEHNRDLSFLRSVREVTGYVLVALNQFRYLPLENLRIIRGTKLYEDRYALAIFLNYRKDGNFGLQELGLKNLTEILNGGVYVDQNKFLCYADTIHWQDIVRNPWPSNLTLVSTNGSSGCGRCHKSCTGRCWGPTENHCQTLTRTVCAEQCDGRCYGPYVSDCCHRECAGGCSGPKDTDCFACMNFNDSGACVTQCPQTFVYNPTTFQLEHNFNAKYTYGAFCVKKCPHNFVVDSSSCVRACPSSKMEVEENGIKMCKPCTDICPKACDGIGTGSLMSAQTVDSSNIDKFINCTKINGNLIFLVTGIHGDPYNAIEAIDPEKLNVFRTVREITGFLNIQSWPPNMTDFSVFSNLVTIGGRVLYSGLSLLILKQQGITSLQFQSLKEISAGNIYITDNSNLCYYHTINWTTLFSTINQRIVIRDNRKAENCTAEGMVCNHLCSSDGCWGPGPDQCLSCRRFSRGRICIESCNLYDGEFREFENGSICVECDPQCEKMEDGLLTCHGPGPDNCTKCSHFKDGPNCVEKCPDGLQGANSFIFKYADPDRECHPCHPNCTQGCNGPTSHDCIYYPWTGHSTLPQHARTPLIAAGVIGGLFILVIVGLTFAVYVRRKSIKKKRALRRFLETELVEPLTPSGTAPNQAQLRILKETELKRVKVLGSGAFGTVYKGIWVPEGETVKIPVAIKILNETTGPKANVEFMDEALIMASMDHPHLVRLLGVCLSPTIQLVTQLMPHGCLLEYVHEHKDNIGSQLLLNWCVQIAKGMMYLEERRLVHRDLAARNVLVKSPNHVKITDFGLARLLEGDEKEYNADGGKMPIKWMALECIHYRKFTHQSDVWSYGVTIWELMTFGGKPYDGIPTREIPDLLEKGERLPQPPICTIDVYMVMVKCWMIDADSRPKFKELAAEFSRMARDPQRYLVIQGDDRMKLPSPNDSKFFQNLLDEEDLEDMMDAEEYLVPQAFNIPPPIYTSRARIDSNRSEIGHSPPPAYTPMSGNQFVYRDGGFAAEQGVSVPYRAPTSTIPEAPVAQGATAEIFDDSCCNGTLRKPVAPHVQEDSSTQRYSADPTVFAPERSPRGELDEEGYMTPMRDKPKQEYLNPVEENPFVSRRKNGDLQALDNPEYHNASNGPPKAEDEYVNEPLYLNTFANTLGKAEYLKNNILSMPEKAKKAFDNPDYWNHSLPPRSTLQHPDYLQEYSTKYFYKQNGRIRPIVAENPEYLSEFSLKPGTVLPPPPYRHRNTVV
# [19] = biological target: Receptor tyrosine-protein kinase erbB-4 (Homo sapiens) (UniProt Q15303); conditions: at 1 µM
# [20] = biological target: Tyrosine-protein kinase Fer (Homo sapiens) (UniProt P16591); conditions: at 0.1 µM;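 also: reported figures are averaged percent inhibition of FER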
# Sequence of Epidermal growth factor receptor (Homo sapiens), P00533 [L858R,T790M] (P00533 whole entry T790M/L858R, looked up): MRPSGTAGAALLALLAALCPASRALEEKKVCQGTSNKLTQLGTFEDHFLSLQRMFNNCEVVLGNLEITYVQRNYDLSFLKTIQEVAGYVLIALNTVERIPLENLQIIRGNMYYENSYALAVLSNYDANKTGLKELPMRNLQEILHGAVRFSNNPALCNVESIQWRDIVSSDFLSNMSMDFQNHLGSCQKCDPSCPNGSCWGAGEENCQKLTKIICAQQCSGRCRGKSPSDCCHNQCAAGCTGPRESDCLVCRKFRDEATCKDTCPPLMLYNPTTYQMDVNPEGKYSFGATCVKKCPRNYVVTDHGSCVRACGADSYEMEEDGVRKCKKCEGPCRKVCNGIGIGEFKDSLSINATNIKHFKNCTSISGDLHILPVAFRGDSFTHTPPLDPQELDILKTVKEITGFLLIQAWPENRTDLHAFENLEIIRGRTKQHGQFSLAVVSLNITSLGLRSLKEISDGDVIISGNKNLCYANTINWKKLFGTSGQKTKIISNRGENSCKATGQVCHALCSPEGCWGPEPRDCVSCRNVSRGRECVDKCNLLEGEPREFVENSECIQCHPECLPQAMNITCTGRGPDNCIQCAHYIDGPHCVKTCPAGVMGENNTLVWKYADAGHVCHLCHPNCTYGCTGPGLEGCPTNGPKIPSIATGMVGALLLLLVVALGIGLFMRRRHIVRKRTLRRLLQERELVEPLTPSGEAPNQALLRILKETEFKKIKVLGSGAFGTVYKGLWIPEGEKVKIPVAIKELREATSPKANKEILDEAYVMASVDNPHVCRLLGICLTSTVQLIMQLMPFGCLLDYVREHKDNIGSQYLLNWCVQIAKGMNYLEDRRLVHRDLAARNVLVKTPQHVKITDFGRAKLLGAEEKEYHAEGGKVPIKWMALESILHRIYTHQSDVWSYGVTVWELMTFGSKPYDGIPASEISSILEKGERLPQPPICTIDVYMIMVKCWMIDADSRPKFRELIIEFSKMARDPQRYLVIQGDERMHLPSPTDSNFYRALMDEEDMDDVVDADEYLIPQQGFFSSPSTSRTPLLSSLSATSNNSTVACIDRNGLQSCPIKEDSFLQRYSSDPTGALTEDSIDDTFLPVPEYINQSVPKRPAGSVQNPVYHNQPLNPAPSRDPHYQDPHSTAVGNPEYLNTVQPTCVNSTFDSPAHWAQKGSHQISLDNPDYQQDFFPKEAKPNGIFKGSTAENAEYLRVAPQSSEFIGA
SMILES,inhibition [1] [%],inhibition [2] [%],inhibition [3] [%],inhibition [4] [%],inhibition [5] [%],inhibition [6] [%],inhibition [7] [%],inhibition [8] [%],inhibition [9] [%],inhibition [10] [%],inhibition [11] [%],inhibition [12] [%],inhibition [13] [%],inhibition [14] [%],inhibition [15] [%],inhibition [16] [%],inhibition [17] [%],inhibition [18] [%],inhibition [19] [%],inhibition [20] [%]
NS(=O)(=O)c1cccc(-c2ccc3c(NC(=O)C4CC4)n[nH]c3c2)c1,-1.45,-1.29,3.22,-4.33,-3.03,-5.8,-2.02,-5.25,-5.49,-1.84,-0.57,-3.25,-3.05,-1.93,-1.01,-3.46,-5.29,-3.96,-3.93,1.7
[O-][S+]1CCN(Cc2ccc(-c3ccc4ncnc(Nc5ccc(OCc6ccccc6)c(F)c5)c4c3)o2)CC1,10.7,3.03,0.99,0.8,-0.21,4.64,4.32,4.58,-1.51,4.14,-0.23,3.15,1.61,0.35,2.22,20.4,75.1,68.7,88.7,3.77
CS(=O)(=O)Nc1ccc(N/C=C2\C(=O)Nc3ccccc32)cc1,-1.95,0.26,-4.58,-2.34,-1.5,-5.95,-4.36,-6.81,-2.53,-6.42,0.55,-5.53,-3.88,0.19,-0.64,-3.57,-1.76,–,-9.44,1.8
Nc1nc(-c2ccccn2)c(-c2ccc3ncccc3n2)s1,1.67,2.24,1.13,0.85,0.89,2.58,3.28,7.9,8.8,5.32,3.51,2.99,3.23,2.74,0.44,1.34,4.11,7.11,8.52,0.93
Cc1nnc(-c2ccc(C)c(-c3ccc(C(=O)Nc4cccc(C#N)c4)cc3)c2)o1,2.44,0.19,2.34,-0.29,-0.3,4.6,2.95,6.99,4.3,5.86,8.63,4.01,4.32,1.3,1.73,2.71,2.09,11,16.2,2
CC1=C(C(=O)Nc2ccc3[nH]ncc3c2)C(c2ccc(F)cc2)NC(=O)N1 (centres undefined),0.87,-2.35,-1.39,-2.91,-2.18,2.51,2.14,4.19,4.52,2.76,5.02,3.4,1.2,-1.65,0.92,-0.29,-0.74,4.16,5.19,0.09
NCc1ccc(-c2nc(-c3ccc(Cl)c(O)c3)c(-c3ccncc3)[nH]2)cc1,0.46,0.24,5.04,2.14,8.19,3.13,2.67,4.74,21.9,-0.39,8.63,5.47,12.8,3.82,9.77,-0.58,-0.9,11.1,28.9,0.8

# From ChEMBL document CHEMBL1961873, “Compounds: GSK PKIS; Assays: Nanosyn kinase panel” (2012)
